The supplement of paper PMC11732987, “Enantioselective OTUD7B fragment discovery through chemoproteomics screening and high-throughput optimisation” (Communications Chemistry, 2025)

Biological target: USP14 (UniProt P54578)
Experiment: log2 ratio of Biotin-Ahx-Ub-VS probe labelling (fragment/DMSO); higher = less target engagement (more negative = stronger competition), active = hit call of the paper (q ≤ 0.05, log2 ratio ≤ -1)
Details: compound concentration: 200 uM; treatment time: 3 h
Experimental: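 Competitive ABPP in HEK293T cell lysate. Lysates were treated with each chloroacetamide fragment at 200 µM for 3 h, then with Biotin-Ahx-Ub-VS (0.5 µM, 1 h), NeutrAvidin-enriched and analysed by diaPASEF LC-MS/MS. Protein LFQ was median-normalised; average log2 ratio is fragment/DMSO from an unpaired t-test (n=3 treated, n=44 DMSO). Hits: q ≤ 0.05, log2 ratio ≤ -1, unique peptides ≥ 2.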

USP14, sequence (P54578 whole entry, the tested form may be a part): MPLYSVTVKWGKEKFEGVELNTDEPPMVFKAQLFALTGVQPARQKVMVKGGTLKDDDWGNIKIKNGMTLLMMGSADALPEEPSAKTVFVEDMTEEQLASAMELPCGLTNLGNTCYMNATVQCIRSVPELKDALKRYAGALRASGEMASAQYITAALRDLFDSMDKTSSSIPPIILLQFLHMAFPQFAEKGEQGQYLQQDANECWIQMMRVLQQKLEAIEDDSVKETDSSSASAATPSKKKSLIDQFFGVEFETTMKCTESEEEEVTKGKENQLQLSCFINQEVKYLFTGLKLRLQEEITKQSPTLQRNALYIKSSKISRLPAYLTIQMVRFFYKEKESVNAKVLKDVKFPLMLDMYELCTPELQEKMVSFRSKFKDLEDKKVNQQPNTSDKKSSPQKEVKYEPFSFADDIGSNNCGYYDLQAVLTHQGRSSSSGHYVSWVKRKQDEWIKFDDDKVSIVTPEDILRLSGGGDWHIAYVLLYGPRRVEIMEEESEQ

log2 ratio of Biotin-Ahx-Ub-VS probe labelling, inactive:
O=C(CCl)Nc1ccc(F)cc1F -0.106
Cc1cccnc1NC(=O)C1CCN(C(=O)CCl)CC1.Cl -0.377
CN(CCc1ncc(Br)cn1)C(=O)CCl.Cl -0.0202
O=C(CCl)N1CCc2ccccc2C(O)C1 (configuration not stated) -0.255
O=C(CCl)N1CCC(C(=O)N2CCCC2)CC1 -0.0629
CC(C)n1nccc1NC(=O)CCl -0.146
CN(C(=O)CCl)c1nc2ccccc2s1 -0.178
